According to PubChem BioAssay (NCATS):
Values joined by “and” are separate entries in the source; they are usually repeats but may differ in a detail not shown here. Identical values can stand only once. Records with an inconclusive call do not appear. Active and inactive are the calls of the source. Unless noted, calls follow the shape of the dose curve; as a rule, active = well fitted curve in the direction sought with a large enough effect; inconclusive = small, poorly fitted or top-dose-only effect, or another doubt; inactive = no such curve, though single readings can be large; an effect the other way counts as inactive or inconclusive.

Tests used:
[1] = qHTS Assay for Identification of Small Molecule Agonists for NFkB Signaling Pathway. (AID 624478); also: 0% is about no effect
Summary of the method: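 NFkB-bla ME-180 cells (beta-lactamase reporter under NFkB response element) were plated overnight, treated with compound plus TNF alpha at 10 pM final (its EC50) for 5 hrs at 37 C, then loaded with LiveBLAzer substrate for 2 hrs.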

[2] = qHTS Assay for Identification of Small Molecule Antagonists for NFkB Signaling Pathway. (AID 624479; calls by dose curve;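 also: pathway stimulated with TNF alpha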; also: potency is read from the fitted curve at half-maximal effect)
[3] = Cell Proliferation Assay against the TMD8 Cell Line (AID 651645); details: TMD8 DLBCL cell line proliferation/viability; at 46.1 µM (top of the series);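 also: cells exposed to compound for 48 h before reading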
Summary of the method: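 TMD8 cells, 500/well in RPMI with 5% FBS, dosed immediately and grown 48 h at 37 C, 5% CO2. CellTiter-Glo luminescence normalised to DMSO 100% and 9.2 uM bortezomib (final) 0%.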

[4] = Cell Proliferation Assay against the HBL1 Cell Line (AID 651646); details: HBL1 DLBCL cells; at 46.1 µM (top of the series);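 also: cells exposed to compound for 48 h before reading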
Summary of the method: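 Luminescent ATP read-out (CellTiter-Glo) after 48 h compound exposure of HBL1 cells at 37 °C; percent activity was scaled between DMSO as 100% and 9.2 uM bortezomib (final) as 0%.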

[5] = Cell Proliferation Assay against the TMD8 Cell Line (Caspase readout at 16 hrs) (AID 651712); also: potency is read from the fitted curve at half-maximal effect
Summary of the method: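 Apoptotic response of TMD8 cells was judged from caspase 3/7 activation following a 16 hour compound incubation at 37 °C. Luminescent signal was converted to percent activity, with DMSO set as 0% and 9.2 uM final bortezomib as 100%.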

[6] = Cytotoxicity counterscreen for NFkB agonists and antagonists (AID 624476);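 also: cells exposed to compound for 48 hours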; also: potency is read from the fitted curve at half-maximal effect
[7] = Cell Proliferation Assay against the TMD8 Cell Line (Caspase readout at 8 hrs) (AID 651713); also: potency is read from the fitted curve at half-maximal effect
Summary of the method: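 TMD8 cells (500/well) in phenol red-free RPMI with 5% FBS were treated with compounds for 8 h at 37C, 5% CO2. Caspase-Glo 3/7 luminescence was read after 15 min at room temperature and normalised to DMSO (0%) and 9.2 uM bortezomib (100%).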

| SMILES | outcome [1] | Potency [2] | viability (% of control) [3] | viability, percent of control [4] | Potency [5] | Potency [6] | Potency [7] |
| --- | --- | --- | --- | --- | --- | --- | --- |
| O=C(c1ccc(Nc2nccc(-c3cc4ccccc4s3)n2)cc1)N1CCC(N2CCCC2)CC1 | inactive | 0.266 µM (active) | 0.477% | 0.745% | inactive |  |  |
| COCCn1c2c([n+](Cc3cnccn3)c1C)C(=O)c1ccccc1C2=O | inactive |  |  | 1.98% | inactive | 0.0118 µM (active) |  |
| CS(=O)(=O)N1CCN(Cc2cc3nc(-c4cccc5[nH]ncc45)nc(N4CCOCC4)c3s2)CC1 | inactive |  |  |  |  |  |  |
| COc1cc2nccc(Oc3ccc(NC(=O)C4(C(=O)Nc5ccc(F)cc5)CC4)cc3)c2cc1OC | inactive | 16.8 µM (active) | 18.7% | 3.78% | 26.4 µM (active) |  |  |
| C[C@@]12O[C@@H](C[C@]1(O)CO)n1c3ccccc3c3c4c(c5c6ccccc6n2c5c31)CNC4=O | inactive |  |  | 3.21% |  | 3.32 µM (active) |  |
| C=CC(=O)Nc1cc2c(Nc3ccc(F)c(Cl)c3)ncnc2cc1OCCCN1CCOCC1 |  | 16.8 µM (active) | 0.581% | 0.769% |  | 23.5 µM (active) | 14.8 µM (active) |
| COc1cc(OC2CCN(C)CC2)ccc1Nc1ncc2c(n1)n(C1CCCC1)c(=O)n2C | inactive |  |  | 38.2% |  | inactive | 10.5 µM (active) |
| O=C(Nc1cc(C(F)(F)F)cc(C(F)(F)F)c1)c1cc(Cl)ccc1O | inactive |  | 1.86% | 12.7% | 0.296 µM (active) | 0.235 µM (active) |  |
| C=CC(=O)Nc1cc2c(Nc3ccc(F)c(Cl)c3)ncnc2cc1C#CC(C)(C)N1CCN(C)CC1 |  | 4.73 µM (active) | -0.868% | 0.0807% |  | 7.43 µM (active) | 5.26 µM (active) |
| C=CCn1c(=O)c2cnc(Nc3ccc(N4CCN(C)CC4)cc3)nc2n1-c1cccc(C(C)(C)O)n1 | inactive |  |  | 31.1% |  | 1.66 µM (active) |  |
| O=c1[nH]nc(Sc2ncc([N+](=O)[O-])s2)n1-c1ccc2c(c1)OCCO2 | inactive | 23.7 µM (active) | 0.996% | -0.138% | inactive |  | inactive |
| CC1=C(CO)C(=O)O[C@@H]([C@@H](C)[C@H]2CC[C@H]3[C@@H]4C[C@H]5O[C@]56[C@@H](O)C=CC(=O)[C@]6(C)[C@@H]4CC[C@]23C)C1 |  | 1.49 µM (active) | 0.616% | 1.69% | inactive | 3.32 µM (active) | inactive |
| C[C@@H](Oc1cc(-c2cnn(C3CCNCC3)c2)cnc1N)c1c(Cl)ccc(F)c1Cl | inactive |  | 2.18% | -0.628% |  | inactive | 26.4 µM (active) |
| Cc1ccc(C(=O)Nc2ccc(CN3CCN(C)CC3)c(C(F)(F)F)c2)cc1C#Cc1cnc2cccnn12 |  | 2.66 µM (active) | 1.83% | 2.46% | 0.662 µM (active) | 20.9 µM (active) | 23.5 µM (active) |
| Cn1cc(-c2[nH]c3cc(NC(=O)[C@H](N)C4CCCCC4)cc4c3c2C=NNC4=O)cn1 | inactive | inactive | 2.55% | 21.5% | 0.166 µM (active) |  |  |
| CC(C)(C)OC(=O)Nc1ccc(-c2cc(C(=O)NCCCCCCC(=O)NO)no2)cc1 | inactive | inactive | 2.43% | 3.39% | 1.32 µM (active) |  |  |
| Nc1ccc(C(=O)c2cc3c(ccc4ccccc43)[nH]2)cc1 | inactive | 14.9 µM (active) | 28.2% | 14.4% | 26.4 µM (active) |  | inactive |
| c1ccc2c(CCNc3ccc(Nc4ccncc4)cc3)c[nH]c2c1 |  | 10.6 µM (active) | 3.66% | 22.1% | 23.5 µM (active) | inactive |  |
| COc1cc(C(C)C)c2c(c1)S(=O)(=O)N(COc1cc(=O)n3cccc(OCCN4CCCCC4)c3n1)C2=O | inactive | 14.9 µM (active) | 0.892% | 1.12% | inactive |  |  |
| O=C(NCCCNc1nc(Nc2cccc(NC(=O)N3CCCC3)c2)ncc1I)c1cccs1 | inactive | 9.43 µM (active) and 5.3 µM (active) | 1.52% and 1.4% | 26.8% and 21.3% | 13.2 µM (active) and 5.9 µM (active) |  | 26.4 µM (active) and 29.6 µM (active) |
| Cc1nc2cnc3ccc(C#Cc4cccnc4)cc3c2n1-c1ccc(C(C)(C)C#N)cc1 | inactive |  | 0.22% | 0.379% |  | inactive | 26.4 µM (active) |
| Cn1c(=O)n(-c2ccc(C(C)(C)C#N)cc2)c2c3cc(-c4cnc5ccccc5c4)ccc3ncc21 | inactive | inactive | 10.6% | 38.2% | 20.9 µM (active) |  |  |
